Reference: PubChem BioAssay AID1159580 (chemical genetic matrix, 2015)
Where “and” joins values, the source holds several entries; their conditions need not be identical. Equal entries are not always repeated. Among all 5,500 compounds or so, about 2,000 (36%) were called active. Not shown: some 18% with an inconclusive outcome. Rule as the data show it: active = normalized growth mostly below about 0.91 (no sharp cut-off); inconclusive = no clear call, values can overlap the other calls; inactive = mostly above about 0.92. Some of the results follow.

Assay: chemical genetic growth profiling, strain panel (AID 1159580);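 also: tested at 20 µM; growth read once vehicle control cultures reached saturation at 30 °C; 1 = growth at the plate median or of vehicle wells; lower values mean less growth of the strain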
Settings: S. cerevisiae deletion strains, growth OD

Measured: normalized growth

CCN(CC)CCNc1ccc(CO)c2sc3ccccc3c(=O)c12
inactive: locus YAL013W, strain DEP1, active compounds read low 1.01 | locus YAL021C, strain ccr4, active compounds read low 0.994 | locus YAL026C, strain drs2, active compounds read low 0.999 | locus YAL030W, strain snc1, active compounds read low 1.01 | locus YBL061C, strain skt5, active compounds read low 1 | locus YBR009C, strain hhf1, active compounds read low 1.01 | locus YBR021W, strain FUR4, active compounds read low 0.955 | locus YBR023C, strain chs3, active compounds read low 1 | locus YBR171W, strain sec66, active compounds read low 1.02 | locus YBR229C, strain ROT2, active compounds read low 1 | locus YBR231C, strain swc5, active compounds read low 1 | locus YBR279W, strain paf1, active compounds read low 1 | locus YCL011C, strain gbp2, active compounds read low 1 | locus YCL016C, strain dcc1, active compounds read low 1 | locus YCL029C, strain bik1, active compounds read low 1.01 | locus YCL069W, strain vba3, active compounds read low 1.01 | locus YCR088W, strain abp1, active compounds read low 1.01 | locus YDL005C, strain med2, active compounds read low 1.01 | locus YDL035C, strain GPR1, active compounds read low 0.992 | locus YDL040C, strain nat1, active compounds read low 0.993 | locus YDL074C, strain BRE1, active compounds read low 0.948 | locus YDL101C, strain DUN1, active compounds read low 0.979 | locus YDL134C, strain PPH21, active compounds read low 0.996 | locus YDL185W, strain tfp1, active compounds read low 1 | locus YDL192W, strain arf1, active compounds read low 1.01 | locus YDR001C, strain nth1, active compounds read low 1.01 | locus YDR069C, strain doa4, active compounds read low 1.01 | locus YDR101C, strain arx1, active compounds read low 1 | locus YDR137W, strain rgp1, active compounds read low 0.894 | locus YDR150W, strain NUM1, active compounds read low 1 | locus YDR159W, strain sac3, active compounds read low 1 | locus YDR162C, strain NBP2, active compounds read low 0.969 | locus YDR195W, strain ref2 1.07 | locus YDR297W, strain sur2, active compounds read low 1.01 | locus YDR318W, strain mcm21, active compounds read low 1 | locus YDR334W, strain swr1, active compounds read low 1 | locus YDR335W, strain msn5, active compounds read low 1.02 | locus YDR388W, active compounds read low 1.01 | locus YDR392W, strain spt3, active compounds read low 0.999 | locus YDR502C, strain sam2, active compounds read low 0.961 | locus YEL003W, strain gim4, active compounds read low 1.01 | locus YEL037C, strain rad23, active compounds read low 1.01 | locus YEL061C, strain CIN8 (second series), active compounds read low 0.999 | locus YEL061C, strain CIN8, active compounds read low 0.999 | locus YER015W, strain faa2, active compounds read low 1 | locus YER016W, strain bim1, active compounds read low 0.99 | locus YER110C, active compounds read low 1.02 | locus YER111C, strain swi4, active compounds read low 1 | locus YER155C, strain BEM2 (second series), active compounds read low 0.972 | locus YER155C, strain BEM2, active compounds read low 1.03 | locus YER167W, strain BCK2, active compounds read low 1 | locus YFR010W, strain ubp6, active compounds read low 0.999 | locus YGL078C, strain dbp3, active compounds read low 1.01 | locus YGL086W, strain mad1, active compounds read low 1 | locus YGL167C, strain pmr1, active compounds read low 1.01 | locus YGL173C, strain kem1, active compounds read low 1.01 | locus YGL227W, strain vid30, active compounds read low 0.989 | locus YGL240W, strain doc1, active compounds read low 1.01 | locus YGL248W, strain PDE1, active compounds read low 1 | locus YGL253W, strain hxk2, active compounds read low 1.01 | locus YGR078C, strain PAC10, active compounds read low 0.975 | locus YGR135W, strain pre9, active compounds read low 0.971 | locus YGR229C, strain SMI1, active compounds read low 0.998 | locus YGR252W, strain gcn5, active compounds read low 0.918 | locus YHR013C, strain ard1, active compounds read low 1.01 | locus YHR027C, strain rpn1, active compounds read low 1.01 | locus YHR030C, strain SLT2, active compounds read low 1.01 | locus YHR079C, strain IRE1 (second series), active compounds read low 1.01 | locus YHR079C, strain IRE1, active compounds read low 1.01 | locus YHR094C, strain hxt1, active compounds read low 1.02 | locus YHR129C, strain ARP1, active compounds read low 0.995 | locus YHR142W, strain chs7, active compounds read low 1.01 | locus YHR200W, strain rpn10, active compounds read low 1.02 | locus YIL066C, strain RNR3, active compounds read low 0.968 | locus YIL073C, strain SPO22, active compounds read low 1.18 | locus YIL125W, strain kgd1, active compounds read low 1.01 | locus YIR030C, strain dcg1, active compounds read low 1.02 | locus YJL092W, strain hpr5, active compounds read low 1 | locus YJL095W, strain BCK1 (second series), active compounds read low 1.01 | locus YJL095W, strain BCK1, active compounds read low 0.952 and 1.02 | locus YJL115W, strain asf1, active compounds read low 1.03 | locus YJL129C, strain trk1, active compounds read low 1 | locus YJL134W, strain LCB3, active compounds read low 1 | locus YJL154C, strain vps35, active compounds read low 1.01 | locus YJL164C, strain tpk1, active compounds read low 1.01 | locus YJL166W, strain qcr8, active compounds read low 1.02 | locus YJL168C, strain set2, active compounds read low 1.02 | locus YJL187C, strain SWE1 (second series), active compounds read low 0.986 | locus YJL187C, strain SWE1, active compounds read low 1 | locus YJR043C, strain POL32, active compounds read low 1 | locus YJR066W, strain TOR1, active compounds read low 0.949
